Assay results as given in a collection of fitness landscapes (doi:10.1016/j.celrep.2020.107928).
In all, about 81,000 sequences were measured (“one-hybrid fitness for binding NBS DNA”: median about -0.1, highest 2% from about 0.36 on). Only a selection was taken, and the highest values are over-represented in it overall.

B1: Caulobacter ParB omega fusion; a variant is named by its letters at X, in order, B8GW30 (parent)
chain: MESVVVGEPGMSEGRRGLGRGLSALLGEVDAAPAQAPGEQLGGSREAPIEILQRNPDQPRRTFREEDLEDLSNSIREKGVLQPILVRPSPDTAGEYQIVAGERAWRAAQRAGLKTVPIMVRELDDLAVLEIGIIENVQRADLNVLEEALSYKVLMEKFERTQENIAQTIGKSXSHVANXMRLLXLPDEVQSYLVSGELTAXHARAIAAAADPVALAKQIIEGGLSVRETEALARKAPNLSAGKSKGGRPPRVKDTDTQALESDLSSVLGLDVSIDHRGSTGTLTITYATLEQLDDLCNRLTRGI

Variants of: B1
Experiment: one-hybrid fitness for binding NBS DNA (the Noc-binding site; scaled: cognate 1, non-cognate 0); higher = stronger binding
Settings: with NBS DNA site
Method in brief: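 The reporter was HIS3, with the binding site 19 bp from the promoter, in E. coli USO used for bacterial one-hybrid selection of Caulobacter ParB libraries with four specificity codons randomised. Growth was on M9 lacking histidine, with 0.1 mM IPTG and 5 mM 3-AT, for 48 hours at 37°C. Illumina sequencing covered plasmids before and after selection; three replicate libraries were pooled and variants with under 10 reads dropped. A fitness score is the log change in variant-to-wild-type read ratio, rescaled to the cognate and non-cognate references.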

one-hybrid fitness for binding NBS DNA, 0.362:
QSKM

one-hybrid fitness for binding NBS DNA, 0.38:
TRRS

one-hybrid fitness for binding NBS DNA, 0.459:
TRNT

one-hybrid fitness for binding NBS DNA, 0.363:
QHQT

one-hybrid fitness for binding NBS DNA, 0.334:
TRYT

one-hybrid fitness for binding NBS DNA, 0.364:
QAQT

one-hybrid fitness for binding NBS DNA, 0.398:
RIST

one-hybrid fitness for binding NBS DNA, 0.411:
QSQT

one-hybrid fitness for binding NBS DNA, 0.526:
TRRT
QCQT

one-hybrid fitness for binding NBS DNA, 0.273:
QKVM

one-hybrid fitness for binding NBS DNA, 0.37:
QLQT

one-hybrid fitness for binding NBS DNA, 0.435:
RHST

one-hybrid fitness for binding NBS DNA, 0.265:
QRVM

one-hybrid fitness for binding NBS DNA, 0.217:
RFST

one-hybrid fitness for binding NBS DNA, 0.577:
QTQT

one-hybrid fitness for binding NBS DNA, 0.557:
QRKM

one-hybrid fitness for binding NBS DNA, 0.865:
QRFR

one-hybrid fitness for binding NBS DNA, 0.392:
QAKM

one-hybrid fitness for binding NBS DNA, 0.578:
TRKT
QKQT

one-hybrid fitness for binding NBS DNA, ≤ 0.2:
TCKT
TRYS
TRVT
TCRT
TRRN
TCNT
PANE
KSQQ
NCPT
FMKS
QNLL
SKPR
CSPY
QVAP
DRAR
NRAR
QRFF
IFSI
RYTI
HQWA
NIMG
QTQG
QKQC
QPQT
QDQT
QKQF
FPTH
SIGR
LNNM
TFLV
QLGE
CTTF
YCLC
SKES
QLQP
QLQN
MYYS
HTKF
FQTK
QPKM
QTVM
QAVM
QTWM
QAYM
WLRR
NYAI
IRSK
DSWA
ITVR
GKRG
QMVM
QKPM
QHVM
QHNM
QMQM
GAKC
KIRV
QELA
RQLA
DCST
RDST
RWST
RPST
RISP
RISH
RHSF
RHSQ

one-hybrid fitness for binding NBS DNA, 0.239:
QTQC

one-hybrid fitness for binding NBS DNA, 0.409:
QKKM

one-hybrid fitness for binding NBS DNA, 0.531:
RCST

one-hybrid fitness for binding NBS DNA, 1.01:
QRAR

one-hybrid fitness for binding NBS DNA, 0.379:
QHKM

one-hybrid fitness for binding NBS DNA, 0.249:
QIKM

one-hybrid fitness for binding NBS DNA, 0.426:
RSST

one-hybrid fitness for binding NBS DNA, 0.563:
QTKM

one-hybrid fitness for binding NBS DNA, 0.416:
QMKM

one-hybrid fitness for binding NBS DNA, 0.464:
QCKM
